D3 ag = activates the human D3 dopamine receptor; P35462; D3R DiscoveRx beta-arrestin cells, luminescence, 90 min; max activation, %; hit rate 0.58% among 410,000; AID 652048; in the data active = max activation above about 30%
Target sequence (P35462 whole entry, looked up): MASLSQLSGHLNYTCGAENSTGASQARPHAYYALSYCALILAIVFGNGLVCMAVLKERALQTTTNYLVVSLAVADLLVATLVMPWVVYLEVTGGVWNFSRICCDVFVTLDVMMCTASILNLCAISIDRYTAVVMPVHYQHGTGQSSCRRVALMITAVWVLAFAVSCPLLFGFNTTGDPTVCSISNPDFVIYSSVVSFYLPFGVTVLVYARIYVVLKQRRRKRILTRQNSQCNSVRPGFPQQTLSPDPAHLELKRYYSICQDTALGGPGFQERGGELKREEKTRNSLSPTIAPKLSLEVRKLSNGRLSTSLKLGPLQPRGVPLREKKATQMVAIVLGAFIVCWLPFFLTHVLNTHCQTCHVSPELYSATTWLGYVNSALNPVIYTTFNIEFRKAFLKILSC
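Cells at 1500/well, incubated overnight, then treated with pinned compounds (dopamine as control) for 90 min at 37 degrees C. DiscoveRx reagent added for 30 - 60 minutes at room temperature; luminescence read.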
TDP1 cell noCPT = qHTS for Inhibitors of human tyrosyl-DNA phosphodiesterase 1 (TDP1): qHTS in cells in absence of CPT; DT40 Tdp1-/- hTDP1 cells, no CPT, ATP luminescence, 48 h; Potency, µM (doses to about 46.2 µM), most hits filed as inhibitors; hit rate 15% among 420,000; AID 686978, 2013; note: nearly all actives have a fitted effect of over 55% in size
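Growth kinetics read by CellTiter-Glo luminescence after ≥48 hr at 37 °C. Cells: DT40 Tdp1-/- stably carrying human TDP1, 400 per well, compound exposure in the absence of CPT (DMSO vehicle).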
TDP1 cell CPT = growth inhibition of DT40 Tdp1-/-;hTDP1 cells with camptothecin (screen for TDP1 inhibitors). chicken DT40 Tdp1-/-;hTDP1 cells + 20 nM CPT, ATP luminescence, 48 h. Potency, µM (top dose mostly 46.2 µM), most hits filed as inhibitors. hit rate 12% among 420,000. AID 686979; note: nearly all actives have a fitted effect of over 55% in size
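Chicken DT40 Tdp1-/- cells stably complemented with human TDP1 were seeded at 400 cells/well in medium containing 20 nM camptothecin, exposed to pin-transferred compounds, and grown at 37 °C for at least 48 hr. Viability was read as ATP luminescence.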
IL-1B inflam inh = inhibitors of inflammasome signaling (IL-1 beta secretion); THP-1 LPS/ATP IL-1B secretion, AlphaLISA, 16 h; active compounds read low; activity change, % at 57.5 µM; hit rate 4.7% among 360,000; AID 743279; in the data active = activity change below about -50%; inconclusive = mostly about -30% to -49%
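THP-1 cells pretreated 1 hr with compounds (up to 57.5 uM final), then stimulated with LPS (250 ng/mL final) plus ATP (1.25 mM final); secreted IL-1B measured by AlphaLISA after 16 hr, decreased signal indicating inhibition.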
DRD3 antagonist = antagonists of human D3 dopamine receptor; AID 652054; hit rate 2.5% among 360,000; D3R cells, DiscoveRx beta-arrestin luminescence, antagonist mode; active compounds read low; max response, negative = inhibition, %; P35462; in the data active = max response below about -50%; inconclusive = no clear call, values can overlap the other calls
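Cells expressing the human receptor were seeded at 1500 cells/well, incubated overnight at 37 degrees C in 5% CO2, then exposed to library compounds with dopamine controls for 90 minutes at 37 degrees C before luminescent detection.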
ClpP mod = qHTS Assay for Activators of ClpP; ATP-dependent Clp protease proteolytic subunit (Bacillus subtilis (strain 168)), P80244; purified B. subtilis ClpP, FRET peptide cleavage, 20 min; Potency, µM (highest dose often 57.5 µM); hit rate 1.9% among 340,000; AID 651965, 2013; active = well fitted falling curve with a large enough effect; inconclusive = small, poorly fitted or top-dose-only effect; inactive = no such curve, though single readings can be large or run the other way; note: the source files actives as falling curves though it sought activators and does not explain the sign; nearly all actives have a fitted effect of over 65% in size
Target sequence (P80244 whole entry, looked up): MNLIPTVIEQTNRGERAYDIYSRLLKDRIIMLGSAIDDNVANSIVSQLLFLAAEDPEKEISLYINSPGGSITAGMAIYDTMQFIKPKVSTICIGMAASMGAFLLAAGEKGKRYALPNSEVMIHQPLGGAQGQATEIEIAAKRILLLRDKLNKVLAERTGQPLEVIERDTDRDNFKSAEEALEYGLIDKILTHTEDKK
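ClpP 10 microg/mL final, pH 8 Tris/KCl buffer with BSA, glycerol, Tween-20; compound pinned in; FRET-FV substrate; RT 20 min; Ex320/Em430; ΔFRET vs ADEP 5.8 microM, DMSO, no enzyme.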
Of the large screens only hits and unclear results are named; the others gave an inactive call. In the library only some 21% were active in any assay of this set; here they are far more common. Unless noted, calls come from the whole dose curve; as a rule, active = well fitted inhibition curve with a large enough effect; inconclusive = small, poorly fitted or top-dose-only effect; inactive = flat fitted curve, though single readings scatter.

COc1cc2c(cc1OC)C(C)N(C(=O)[C@@H](NC(=O)c1ccccc1)C(C)C)CC2 (some centres not stated)	TDP1 cell noCPT 29µM, TDP1 cell CPT inconclusive, IL-1B inflam inh -52 (no result: ClpP mod)
Cc1cccc(NC(=O)CCc2nc3sc4c(c3c(=O)[nH]2)CCCC4)n1	TDP1 cell noCPT 18µM, TDP1 cell CPT inconclusive
O=C(COCC(=O)N1CCOCC1)N1CCOCC1	none (no result: ClpP mod)
Nc1nc(-c2ccc3ccccc3c2)cs1	IL-1B inflam inh -67, ClpP mod inconclusive
O=C(NC(C(=O)c1ccccc1)N1CCCCCC1)c1ccco1 (configuration not stated)	TDP1 cell noCPT 21µM, TDP1 cell CPT 23µM
O=[N+]([O-])c1cc([N+](=O)[O-])c2cccnc2c1Oc1ccccc1O	TDP1 cell noCPT 1.8µM, TDP1 cell CPT 2.6µM
Cc1ccccc1CN1C(=O)c2ccccc2Sc2ccc(C(=O)N3CCOCC3)cc21	TDP1 cell noCPT 18µM, TDP1 cell CPT inconclusive (no result: IL-1B inflam inh, DRD3 antagonist)
CCOCCCNC(=O)C(c1ccc(OC)cc1)N(Cc1ccc2c(c1)OCO2)C(=O)c1ccccc1O (configuration not stated)	TDP1 cell noCPT inconclusive, TDP1 cell CPT inconclusive
COc1ccc(N(C(=O)Cn2nnc3ccccc32)C2(C(=O)NC3CCCC3)CCCCC2)cc1	TDP1 cell noCPT inconclusive, TDP1 cell CPT inconclusive, IL-1B inflam inh -58
CCN(c1ccccc1)S(=O)(=O)c1cc(NC(=O)CN2CCN(C)CC2)ccc1Cl	TDP1 cell noCPT inconclusive, TDP1 cell CPT inconclusive (no result: ClpP mod)
COc1cc(SC)ccc1C(=O)NNC(=O)c1cc(C)oc1C	TDP1 cell noCPT 14.6µM, TDP1 cell CPT inconclusive
CCOc1ccc(NC(=O)Cn2c(=O)n(Cc3ccc4c(c3)OCO4)c(=O)c3ccc(C(=O)NC4CCCCC4)cc32)cc1	TDP1 cell noCPT 4.6µM, TDP1 cell CPT 2.6µM (no result: IL-1B inflam inh, DRD3 antagonist)
COc1ccc(S(=O)(=O)N2CCOC23CCN(S(=O)(=O)c2ccc(C)cc2)CC3)cc1	TDP1 cell noCPT inconclusive, TDP1 cell CPT inconclusive
COC(=O)NC(=C(Cl)Cl)S(=O)(=O)c1ccccc1	TDP1 cell noCPT 10µM, TDP1 cell CPT 6.5µM, IL-1B inflam inh -118
Cc1cccc(CNCCn2cc(C(=O)Nc3ccccc3)nn2)c1	none (no result: D3 ag, IL-1B inflam inh, DRD3 antagonist, ClpP mod)
Cc1cccnc1CNC(=O)C1CCC(=O)N(CCc2cccc(F)c2)C1 (configuration not stated)	none
O=c1oc2ccc3ccccc3c2cc1-c1nnc(Nc2cccc(C(F)(F)F)c2)s1	none (no result: IL-1B inflam inh, DRD3 antagonist)
CC(=O)c1c(C)[nH]c(C(=O)CSc2nnc(-c3ccco3)n2Cc2ccccc2)c1C	TDP1 cell noCPT 16µM, TDP1 cell CPT 23µM
CCc1ccccc1NC(=O)c1sc(-n2nc(C)c(Cc3ccc4c(c3)OCO4)c2C)nc1C	TDP1 cell noCPT 18.4µM, TDP1 cell CPT inconclusive (no result: IL-1B inflam inh, DRD3 antagonist)
COCCCNC(=O)c1cnn(-c2ncc3c(n2)-c2ccccc2CCC3)c1C	none (no result: D3 ag, IL-1B inflam inh, DRD3 antagonist, ClpP mod)
COCCn1c(C)cc(C(=O)CSc2nnc(C)s2)c1C	none
Cc1ccc(-c2cc(C(=O)N3CC4(C)CC3CC(C)(C)C4)no2)cc1 (configuration not stated)	TDP1 cell noCPT 10µM, TDP1 cell CPT 18µM
CC(C)CN1CCC2(CC1)CCN(C(=O)c1cc(C(F)(F)F)cc(C(F)(F)F)c1)CC2	none (no result: D3 ag, IL-1B inflam inh, DRD3 antagonist, ClpP mod)
CCOc1ccc2[nH]c3c(NCCc4ccc(OC)c(OC)c4)ncnc3c2c1	TDP1 cell noCPT 2.9µM, TDP1 cell CPT 4.1µM, IL-1B inflam inh -96 (no result: ClpP mod)
Cc1nn(C)c(C)c1CN(C)C(=O)c1cc2n(n1)C(C(F)(F)F)CC(c1cccs1)N2 (configuration not stated)	TDP1 cell noCPT 16µM, TDP1 cell CPT 26µM
CC(=O)c1cccc(NC(=O)CCc2nc3sc4c(c3c(=O)[nH]2)CCCC4)c1	TDP1 cell noCPT 13µM, TDP1 cell CPT inconclusive
Cc1ccc(Cl)cc1N1CCN(C(=O)c2ccccc2SCC(=O)N2CCCC2)CC1	TDP1 cell noCPT 8.2µM, TDP1 cell CPT 21µM
CCc1ccccc1NC(=O)c1ccc(Cn2nc(N3CCN(c4ccccc4)CC3)ccc2=O)o1	TDP1 cell noCPT 12µM, TDP1 cell CPT 15µM (no result: IL-1B inflam inh, DRD3 antagonist)
Cc1ccc(CN2CCN(/N=C/c3ccc(Cl)c([N+](=O)[O-])c3)CC2)cc1	TDP1 cell noCPT inconclusive, TDP1 cell CPT inconclusive, IL-1B inflam inh -74, DRD3 antagonist inconclusive (no result: ClpP mod)
Cc1ccc(CN(C(=O)c2csnn2)C(C(=O)NC2CCCC2)c2ccco2)cc1 (configuration not stated)	TDP1 cell noCPT inconclusive, IL-1B inflam inh inconclusive (no result: ClpP mod)
Cc1ccc(NC(=O)CN2CCN(S(=O)(=O)c3ccc4c(c3)OCCO4)CC2)c(C)c1	TDP1 cell noCPT inconclusive
Cc1ccc(C)c(N2CCN(S(=O)(=O)c3ccc(-c4cc(C)no4)s3)CC2)c1	TDP1 cell noCPT inconclusive, TDP1 cell CPT inconclusive, DRD3 antagonist inconclusive
COc1cc(C(=O)Nc2ccc(S(=O)(=O)N3CCc4ccccc43)cc2)cc(OC)c1OC	TDP1 cell noCPT 16µM, TDP1 cell CPT inconclusive
CCCc1cc(=O)[nH]c(Nc2ccc(Cl)cc2)n1	TDP1 cell noCPT 16µM, TDP1 cell CPT inconclusive, IL-1B inflam inh -76 (no result: ClpP mod)
COC(=O)C1=CC(C(=O)c2cccs2)=NN(c2ccc(OC)cc2)C1C(=O)OC (configuration not stated)	TDP1 cell noCPT inconclusive, TDP1 cell CPT inconclusive, IL-1B inflam inh -69, DRD3 antagonist -56 (no result: ClpP mod)
Cc1cc(=O)oc2cc(OCC(=O)N3CCCC(C)C3)ccc12 (configuration not stated)	ClpP mod 31.6µM
CC(C)NC(=O)c1ccc(-n2c(-c3ccccc3)cc3c2CCCC3)cc1	TDP1 cell noCPT inconclusive, TDP1 cell CPT inconclusive, ClpP mod inconclusive (no result: IL-1B inflam inh, DRD3 antagonist)
CCN(Cc1nc(-c2ccc(Cl)cc2)no1)CC1CCCO1 (configuration not stated)	TDP1 cell noCPT inconclusive (no result: ClpP mod)
Cc1ccc(OCCC(=O)NNC(=O)c2cc(C)oc2C)cc1	none
O=C(CSC1=NNC(c2ccccn2)S1)Nc1ccc(C(F)(F)F)cc1 (configuration not stated)	TDP1 cell noCPT 3.7µM, TDP1 cell CPT 4.1µM (no result: ClpP mod)
COc1ccc(-c2[nH]c(-c3ccc(C)cc3)nc2SCC(=O)NCC2CCCO2)cc1 (configuration not stated)	TDP1 cell noCPT inconclusive, TDP1 cell CPT inconclusive, ClpP mod inconclusive (no result: IL-1B inflam inh, DRD3 antagonist)
Cn1cnc([N+](=O)[O-])c1NC(C)(C)C	none
COc1ccc(NS(=O)(=O)c2ccc(S(=O)(=O)N3CCOCC3)cc2)cc1	TDP1 cell noCPT 16µM, TDP1 cell CPT inconclusive, ClpP mod 16µM
Cn1nc(-c2ccc(N3CCCCC3)c(NC(=O)c3ccco3)c2)c2ccccc2c1=O	TDP1 cell noCPT 16µM, TDP1 cell CPT 21µM
O=C(NCC1CCCO1)c1cc2c([nH]c3ccccc32)c(-c2cccc(Cl)c2)n1 (configuration not stated)	TDP1 cell noCPT 2.31µM, TDP1 cell CPT 4.11µM, IL-1B inflam inh -65.4
